This note sets out measurements from PubChem BioAssay AID2685 (National Center for Advancing Translational Sciences (NCATS), 2010).

About 2,100 (0.66%) of roughly 320,000 compounds were called active. Another 53% or so got no clear call; they are omitted. Calls come from the whole dose curve; as a rule, active = well fitted inhibition curve with a large enough effect in the signal ratio, with a control signal flat (not every such curve was filed as active); inconclusive = small, poorly fitted or top-dose-only effect, or effect the other way, or a change in a side signal; inactive = flat fitted curve, though single readings scatter; the % refers to the signal ratio. Only a selection was taken, and actives are over-represented in it overall.
Potency is the fitted concentration of half-maximal effect.

The nature of this assay: qHTS Assay for Lipid Storage Modulators in Drosophila S3 Cells.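 For cell number change: cells counted by Cell Tracker Red CMTPX staining in the red channel.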 For lipid storage change, negative = inhibition: % is set by controls: 0 for no effect and ±100 for the full control effect. The conditions noted are these: BODIPY lipid droplet fluorescence, 18-24 h, cells fed with added oleic acid; cell number change: measured here: cell count max response; series mostly up to 46.1 µM; lipid storage change, negative = inhibition: at the top concentration. Summed up: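 Drosophila S3 cells got compounds at several concentrations plus oleic acid (400 uM solution). Laser-scanning cytometry with 488 nm excitation read lipid droplets at 500-530 nm and cells at 575-640 nm. Percent activity was relative to 20 uM Triacsin C.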
Consider `CN1CCC(N(C)CC(O)c2ccccc2)CC1` (stereo not given), for which the “lipid storage change, negative = inhibition” value was -18.8% (inactive) and the cell number change amounted to -4.15%.

`Cc1ccccc1NC(=S)C1=C(O)c2sccc2N(C)S1(=O)=O`: the compound was classed as inactive.

Regarding `CC1CCCN(S(=O)(=O)c2ccc(NC(=O)CN3CCCCC3)cc2)C1` (stereo not given), the “lipid storage change, negative = inhibition” value is -6.48% (inactive) and the cell number change is -3.44%.

Consider `CCOC(=O)C1CCCN(C(=O)C2CCN(c3nnc(-n4cccc4)s3)CC2)C1` (stereo not given), for which the Potency is 16.4 µM (active) and the cell number change is -17.4%.

`Cc1occc1C(=O)N/N=C/c1sc(N2CCOCC2)nc1-c1ccccc1`: the “lipid storage change, negative = inhibition” value is -6.96% (inactive) and the cell number change was -21.3%.

As for `CCN(CC)S(=O)(=O)c1cccc(NC(=O)c2ccc(SC)cc2OC)c1`, the “lipid storage change, negative = inhibition” value is 24.1% (inactive) and the cell number change was 22.2%.

`COc1ccccc1-c1nnc(C2CCN(S(=O)(=O)c3ccccc3[N+](=O)[O-])CC2)o1`: the “lipid storage change, negative = inhibition” value was -28.1% (inactive).

In the case of `CSc1ccc(CCNC(=O)CN2C(=O)CCSc3ccccc32)cc1`, the compound was classed as inactive and the cell number change is 2.42%.

For `O=C(NC(Cc1ccccc1)C(=O)O)c1ccccc1` (stereo not given), the “lipid storage change, negative = inhibition” value is -0.615% (inactive) and the cell number change worked out at -3.84%.

`S=c1[nH]nc(-c2ccncc2)n1/N=C/c1cccc2ccccc12`: the “lipid storage change, negative = inhibition” value was 11.2% (inactive) and the cell number change is 15.5%.

With `COc1ccc(N2CCN(C(=O)c3ccc4nc(N5CCCCC5)sc4c3)CC2)cc1`, the outcome was inactive.

With `COC(=O)CCCC1=CC2=CC(=O)C(C)(OC(=O)c3cccs3)C(=O)C2=CN1c1ccc(OC)cc1` (stereo not given), the “lipid storage change, negative = inhibition” value is 5.26% (inactive).

In the case of `Cc1cc(C(=O)CN2C(=O)C(=O)N(Cc3ccccc3)C2=O)c(C)n1Cc1ccc(F)cc1`, the “lipid storage change, negative = inhibition” value is 18.7% (inactive) and the cell number change amounted to -8.57%.

For `COc1ccc(C(=O)Nc2ccc3[nH]c(-c4cccc(OC)c4)cc(=O)c3c2)cc1`, the “lipid storage change, negative = inhibition” value is -2.62% (inactive) and the cell number change was 4.73%.

Regarding `CN(c1ccccc1)S(=O)(=O)c1ccc(C(=O)NCc2cccs2)cc1`, the “lipid storage change, negative = inhibition” value is -14.7% (inactive).

As for `CCn1c(SCC(=O)Nc2nccs2)nnc1-c1ccc(C)cc1`, the “lipid storage change, negative = inhibition” value is -3.09% (inactive) and the cell number change came to -13.5%.

With `CSc1ccc(C(=O)C2CCCN(C(=O)c3cc4cc(F)ccc4[nH]3)C2)cc1` (stereo not given), the “lipid storage change, negative = inhibition” value was 10.5% (inactive) and the cell number change was 18.3%.

Regarding `Fc1ccc(COc2ccc(-c3nnco3)cc2)c(Cl)c1`, the “lipid storage change, negative = inhibition” value was -21.8% (inactive) and the cell number change amounted to 3.42%.

Regarding `CCn1cc([N+](=O)[O-])c(C(=O)N2CCOCC2)n1`, the “lipid storage change, negative = inhibition” value was -9.37% (inactive) and the cell number change was -13.3%.

In the case of `CC(=O)NS(=O)(=O)c1ccc(NC(=O)c2cc(-c3ccc(C)cc3)nc3ccccc23)cc1`, the “lipid storage change, negative = inhibition” value was 0.28% (inactive) and the cell number change came to 13.2%.

Consider `CS(=O)(=O)N(Cc1ccccc1)c1ccc(C(=O)N2CCc3ccccc3C2)cc1`, for which the “lipid storage change, negative = inhibition” value was -15.5% (inactive) and the cell number change is 13.2%.

Consider `O=C(Nc1ccccc1)C1C(c2ccccc2)C1(Cl)Cl` (stereo not given), for which the “lipid storage change, negative = inhibition” value is -7.1% (inactive) and the cell number change is -2.33%.

Regarding `COc1ccc(C(=S)N2CCOCC2)cc1OC(=O)c1ccccc1Cl`, the result was inactive and the cell number change was 11.8%.

On to `COCCn1c(Cc2ccccc2)nnc1SCC(=O)Nc1cc(C)on1`, for which the “lipid storage change, negative = inhibition” value was -1.8% (inactive).

With `O=C(CS(=O)c1ccccc1[N+](=O)[O-])Oc1ccc(Br)cc1` (stereo not given), the “lipid storage change, negative = inhibition” value is 3.04% (inactive) and the cell number change is 2.35%.

Take `O=C(CS(=O)(=O)c1ccccc1)Nc1nnc(-c2cccs2)o1`: the “lipid storage change, negative = inhibition” value is -5.63% (inactive) and the cell number change is 3.1%.

On to `COc1ccc(OC)c(Nc2nc3nonc3nc2N2CCCC(C)C2)c1` (stereo not given), for which the “lipid storage change, negative = inhibition” value was 10.9% (inactive) and the cell number change is 7.7%.

As to `CCc1nnc(SCC(=O)Nc2nccs2)n1CC`, the “lipid storage change, negative = inhibition” value was 2.94% (inactive) and the cell number change is 1.52%.

Regarding `CCOc1ccc(NC(N)=O)cc1`, the “lipid storage change, negative = inhibition” value was 11.6% (inactive) and the cell number change is 1.62%.

As to `O=[N+]([O-])c1ccc(N/N=C/c2sc(N3CCOCC3)nc2-c2ccccc2)c(S(=O)(=O)Nc2ccccc2Cl)c1`, the Potency was 1.03 µM (active).

For `Cc1cc(=O)n2nc(N3CCC(C(=O)NCCc4ccccc4)CC3)sc2n1`, the “lipid storage change, negative = inhibition” value was 16.9% (inactive) and the cell number change is 7.93%.

Turning to `O=C(NC(NC(=S)Nc1c(Cl)cccc1Cl)C(Cl)(Cl)Cl)c1cccc([N+](=O)[O-])c1` (stereo not given), the Potency is 3.66 µM (active) and the cell number change was 18.3%.

On to `COc1cc(N)c(Br)cc1C(=O)O`, for which the “lipid storage change, negative = inhibition” value was 9.6% (inactive).

Consider `CC(C)CNC(=O)NC(=O)CSc1nc2ccccc2n1CC(C)C`, for which the compound was classed as inactive.

In the case of `Cc1cc(C)c(OCC(=O)OCC(=O)NC2CCCCCCC2)c(C)c1`, the Potency is 1.84 µM (active) and the cell number change was 19.3%.

Consider `O=C(NCCCN1CCOCC1)c1ccc2c(c1)N(Cc1ccccc1)C(=O)c1ccccc1S2=O` (stereo not given), for which the compound was classed as inactive and the cell number change is -4.72%.

On to `O=C(NCCOc1nc(N2CCCCC2)nc(N2CCOCC2)n1)Nc1ccccc1`, for which the Potency was 0.731 µM (active) and the cell number change was -5.19%.

Regarding `CCOC(=O)c1ccc(NC(=O)CSc2nnc(CNC(=O)c3ccco3)o2)cc1`, the Potency is 3.66 µM (active) and the cell number change was -21.5%.

Take `CCOCCCNCC(=O)NC1(C)C2CCC(C2)C1(C)C` (stereo not given): the Potency is 1.3 µM (active) and the cell number change was determined as -12.8%.

Consider `COc1ccc(Cl)cc1C(=O)NNC(=O)c1cccnc1`, for which the result was inactive.

As to `CCOC(=O)c1[nH]c2ccc(Cl)cc2c1NC(=O)c1nonc1C`, the “lipid storage change, negative = inhibition” value is -7.98% (inactive) and the cell number change was determined as -14.5%.

For the compound `COc1ccccc1NS(=O)(=O)c1ccc2oc(=S)[nH]c2c1`, the “lipid storage change, negative = inhibition” value was 0.324% (inactive) and the cell number change was 9.13%.

For the compound `CC(=O)NC(=S)Nc1ccc(NC(=S)NC(=O)/C=C/c2ccco2)cc1`, the “lipid storage change, negative = inhibition” value was 8.43% (inactive) and the cell number change is 15.8%.

For `CCOC(=O)c1cc(C)n(-n2cnnc2)c1C`, the Potency was 10.3 µM (active) and the cell number change was determined as 1.94%.

`COc1cc(C(=O)N2CCN(C(=O)C3CC3)CC2)cc(OC)c1OC`: the Potency was 14.6 µM (active) and the cell number change was 0.295%.

Consider `CC(CNC(=O)c1cc(Cl)ccc1[N+](=O)[O-])NC(=O)c1cc(Cl)ccc1[N+](=O)[O-]` (stereo not given), for which the “lipid storage change, negative = inhibition” value was -13.7% (inactive) and the cell number change was -7.89%.

Regarding `CCCCN(C(=O)CCC(=O)OCC(=O)NCc1ccccc1)c1c(N)n(CCC)c(=O)[nH]c1=O`, the “lipid storage change, negative = inhibition” value is -9.31% (inactive) and the cell number change was -13.8%.

Consider `CCN(C(=O)CN1CCN(c2cccc(Cl)c2)CC1)c1c(N)n(Cc2ccccc2)c(=O)[nH]c1=O`, for which the “lipid storage change, negative = inhibition” value is 8.94% (inactive) and the cell number change was -10%.

For the compound `COc1cc(NC(=S)NCc2ccco2)cc(OC)c1OC`, the “lipid storage change, negative = inhibition” value was 7.9% (inactive) and the cell number change was -1.1%.

Consider `O=C(/C=C/c1cccc([N+](=O)[O-])c1)NCCN1C(=O)S/C(=C\c2ccc(F)cc2)C1=O`, for which the “lipid storage change, negative = inhibition” value was 7.68% (inactive) and the cell number change is 13.9%.

For the compound `N=c1oc2c3c4c(cc2cc1C(=O)Nc1ccccc1)CCCN4CCC3`, the Potency is 5.8 µM (active) and the cell number change is 5.35%.

Turning to `Cc1cccc(Cn2c(N(C)CCO)nc3c2c(=O)[nH]c(=O)n3C)c1`, the “lipid storage change, negative = inhibition” value is 7.8% (inactive) and the cell number change is 28.6%.

For the compound `O=C(CN1CC(c2ccccc2)CC1=O)OCc1cccc(Br)c1` (stereo not given), the outcome was inactive and the cell number change is 15.3%.

For the compound `CC(=O)c1ccc(S(=O)(=O)N2CCN(CC(=O)Nc3ccc(Cl)c([N+](=O)[O-])c3)CC2)cc1`, the Potency is 29.1 µM (active) and the cell number change was -15.2%.

For `O=C(O)C1CC=CCC1C(=O)Nc1ccc(S(=O)(=O)N2CCCc3ccccc32)cc1` (stereo not given), the Potency was 23.1 µM (active) and the cell number change is 4.45%.

As to `CC(=O)c1cccc(NC(=O)COC(=O)c2ccc(S(C)(=O)=O)c([N+](=O)[O-])c2)c1`, the “lipid storage change, negative = inhibition” value is -16.9% (inactive) and the cell number change was -10.3%.

Consider `COC(=O)c1c(NC(=O)c2ccco2)sc2c1CCN(C(C)=O)C2`, for which the Potency was 7.31 µM (active) and the cell number change is -25.8%.

`O=C(CSc1ccc(Cl)cc1)Nc1ncccn1`: the “lipid storage change, negative = inhibition” value was -22.8% (inactive) and the cell number change stood at 8.97%.

As for `CCOC(=O)C1=C(N)N2C(=O)C(C)SC2=C(C(=O)OC)C1c1ccccc1OC` (stereo not given), the “lipid storage change, negative = inhibition” value is -49.1% (inactive) and the cell number change was -22.7%.

Consider `CCN(C(=O)CSc1nnc(COc2ccccc2F)n1N)C1CCS(=O)(=O)C1` (stereo not given), for which the compound was classed as inactive.

On to `CSc1ccc(Cl)c(C(=O)N2CCOc3ccccc32)c1`, for which the “lipid storage change, negative = inhibition” value was 3.65% (inactive) and the cell number change was -26.8%.

Consider `COCCNCC(=O)C12CC3CC(CC(C3)C1)C2`, for which the Potency is 16.4 µM (active) and the cell number change was -15%.

Regarding `CCOC(=O)C1(Cc2cccc(Cl)c2)CCCN(C(=O)c2cn[nH]c2)C1` (stereo not given), the “lipid storage change, negative = inhibition” value is -0.385% (inactive) and the cell number change was -11.4%.
